Experimental data from ChEMBL document CHEMBL2218924, “A broad activity screen in support of a chemogenomic map for kinase signalling research and drug discovery” (Biochem J, 2013).

How the values were obtained:
[1] = molecular target: Serine/threonine-protein kinase WNK2 (Homo sapiens) (UniProt Q9Y3S1); conditions: at 10 µM
[2] = molecular target: Serine/threonine-protein kinase WNK3 (Homo sapiens) (UniProt Q9BYP7); conditions: at 1 µM
[3] = molecular target: Serine/threonine-protein kinase WNK3 (Homo sapiens) (UniProt Q9BYP7); conditions: at 10 µM
[4] = molecular target: Tyrosine-protein kinase Yes (Homo sapiens) (UniProt P07947); conditions: at 1 µM
[5] = molecular target: Tyrosine-protein kinase Yes (Homo sapiens) (UniProt P07947); conditions: at 10 µM
[6] = molecular target: RAF proto-oncogene serine/threonine-protein kinase (Homo sapiens) (UniProt P04049); conditions: at 1 µM
[7] = molecular target: RAF proto-oncogene serine/threonine-protein kinase (Homo sapiens) (UniProt P04049); conditions: at 10 µM
[8] = molecular target: Death-associated protein kinase 3 (Homo sapiens) (UniProt O43293); conditions: at 10 µM
[9] = molecular target: T1, Tyrosine-protein kinase ZAP-70 (Homo sapiens) (UniProt P43403); conditions: at 1 µM
T1 sequence (whole entry): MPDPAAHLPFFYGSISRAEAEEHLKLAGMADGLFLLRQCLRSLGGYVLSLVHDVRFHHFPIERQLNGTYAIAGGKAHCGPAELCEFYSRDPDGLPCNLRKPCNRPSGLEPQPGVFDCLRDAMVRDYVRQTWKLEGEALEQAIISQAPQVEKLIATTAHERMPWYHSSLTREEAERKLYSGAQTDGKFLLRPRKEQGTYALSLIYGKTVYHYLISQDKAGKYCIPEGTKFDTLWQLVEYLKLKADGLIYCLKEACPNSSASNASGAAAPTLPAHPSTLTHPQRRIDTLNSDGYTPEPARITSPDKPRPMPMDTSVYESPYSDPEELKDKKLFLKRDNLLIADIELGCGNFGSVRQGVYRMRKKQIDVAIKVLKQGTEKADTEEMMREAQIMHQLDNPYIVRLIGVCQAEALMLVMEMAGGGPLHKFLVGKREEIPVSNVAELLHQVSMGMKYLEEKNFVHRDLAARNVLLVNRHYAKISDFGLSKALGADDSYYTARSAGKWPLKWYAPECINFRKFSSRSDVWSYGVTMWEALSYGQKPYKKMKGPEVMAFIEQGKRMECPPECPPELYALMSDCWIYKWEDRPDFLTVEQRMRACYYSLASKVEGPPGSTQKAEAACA

[10] = molecular target: Death-associated protein kinase 3 (Homo sapiens) (UniProt O43293); conditions: at 1 µM

Death-associated protein kinase 3 (Homo sapiens), sequence (O43293 whole entry, looked up): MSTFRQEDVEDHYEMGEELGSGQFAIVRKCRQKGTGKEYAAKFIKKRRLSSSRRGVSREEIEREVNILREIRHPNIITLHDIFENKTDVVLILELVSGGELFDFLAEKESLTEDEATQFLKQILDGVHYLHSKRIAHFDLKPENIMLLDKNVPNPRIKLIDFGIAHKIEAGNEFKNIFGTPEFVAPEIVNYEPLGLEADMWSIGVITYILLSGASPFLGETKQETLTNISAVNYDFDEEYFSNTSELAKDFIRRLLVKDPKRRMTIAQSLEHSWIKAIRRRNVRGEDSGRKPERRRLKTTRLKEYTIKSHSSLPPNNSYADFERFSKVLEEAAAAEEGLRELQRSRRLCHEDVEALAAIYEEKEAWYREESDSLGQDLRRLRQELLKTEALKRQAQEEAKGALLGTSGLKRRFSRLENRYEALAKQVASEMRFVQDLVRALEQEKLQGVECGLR
Serine/threonine-protein kinase WNK2 (Homo sapiens), sequence (Q9Y3S1 whole entry): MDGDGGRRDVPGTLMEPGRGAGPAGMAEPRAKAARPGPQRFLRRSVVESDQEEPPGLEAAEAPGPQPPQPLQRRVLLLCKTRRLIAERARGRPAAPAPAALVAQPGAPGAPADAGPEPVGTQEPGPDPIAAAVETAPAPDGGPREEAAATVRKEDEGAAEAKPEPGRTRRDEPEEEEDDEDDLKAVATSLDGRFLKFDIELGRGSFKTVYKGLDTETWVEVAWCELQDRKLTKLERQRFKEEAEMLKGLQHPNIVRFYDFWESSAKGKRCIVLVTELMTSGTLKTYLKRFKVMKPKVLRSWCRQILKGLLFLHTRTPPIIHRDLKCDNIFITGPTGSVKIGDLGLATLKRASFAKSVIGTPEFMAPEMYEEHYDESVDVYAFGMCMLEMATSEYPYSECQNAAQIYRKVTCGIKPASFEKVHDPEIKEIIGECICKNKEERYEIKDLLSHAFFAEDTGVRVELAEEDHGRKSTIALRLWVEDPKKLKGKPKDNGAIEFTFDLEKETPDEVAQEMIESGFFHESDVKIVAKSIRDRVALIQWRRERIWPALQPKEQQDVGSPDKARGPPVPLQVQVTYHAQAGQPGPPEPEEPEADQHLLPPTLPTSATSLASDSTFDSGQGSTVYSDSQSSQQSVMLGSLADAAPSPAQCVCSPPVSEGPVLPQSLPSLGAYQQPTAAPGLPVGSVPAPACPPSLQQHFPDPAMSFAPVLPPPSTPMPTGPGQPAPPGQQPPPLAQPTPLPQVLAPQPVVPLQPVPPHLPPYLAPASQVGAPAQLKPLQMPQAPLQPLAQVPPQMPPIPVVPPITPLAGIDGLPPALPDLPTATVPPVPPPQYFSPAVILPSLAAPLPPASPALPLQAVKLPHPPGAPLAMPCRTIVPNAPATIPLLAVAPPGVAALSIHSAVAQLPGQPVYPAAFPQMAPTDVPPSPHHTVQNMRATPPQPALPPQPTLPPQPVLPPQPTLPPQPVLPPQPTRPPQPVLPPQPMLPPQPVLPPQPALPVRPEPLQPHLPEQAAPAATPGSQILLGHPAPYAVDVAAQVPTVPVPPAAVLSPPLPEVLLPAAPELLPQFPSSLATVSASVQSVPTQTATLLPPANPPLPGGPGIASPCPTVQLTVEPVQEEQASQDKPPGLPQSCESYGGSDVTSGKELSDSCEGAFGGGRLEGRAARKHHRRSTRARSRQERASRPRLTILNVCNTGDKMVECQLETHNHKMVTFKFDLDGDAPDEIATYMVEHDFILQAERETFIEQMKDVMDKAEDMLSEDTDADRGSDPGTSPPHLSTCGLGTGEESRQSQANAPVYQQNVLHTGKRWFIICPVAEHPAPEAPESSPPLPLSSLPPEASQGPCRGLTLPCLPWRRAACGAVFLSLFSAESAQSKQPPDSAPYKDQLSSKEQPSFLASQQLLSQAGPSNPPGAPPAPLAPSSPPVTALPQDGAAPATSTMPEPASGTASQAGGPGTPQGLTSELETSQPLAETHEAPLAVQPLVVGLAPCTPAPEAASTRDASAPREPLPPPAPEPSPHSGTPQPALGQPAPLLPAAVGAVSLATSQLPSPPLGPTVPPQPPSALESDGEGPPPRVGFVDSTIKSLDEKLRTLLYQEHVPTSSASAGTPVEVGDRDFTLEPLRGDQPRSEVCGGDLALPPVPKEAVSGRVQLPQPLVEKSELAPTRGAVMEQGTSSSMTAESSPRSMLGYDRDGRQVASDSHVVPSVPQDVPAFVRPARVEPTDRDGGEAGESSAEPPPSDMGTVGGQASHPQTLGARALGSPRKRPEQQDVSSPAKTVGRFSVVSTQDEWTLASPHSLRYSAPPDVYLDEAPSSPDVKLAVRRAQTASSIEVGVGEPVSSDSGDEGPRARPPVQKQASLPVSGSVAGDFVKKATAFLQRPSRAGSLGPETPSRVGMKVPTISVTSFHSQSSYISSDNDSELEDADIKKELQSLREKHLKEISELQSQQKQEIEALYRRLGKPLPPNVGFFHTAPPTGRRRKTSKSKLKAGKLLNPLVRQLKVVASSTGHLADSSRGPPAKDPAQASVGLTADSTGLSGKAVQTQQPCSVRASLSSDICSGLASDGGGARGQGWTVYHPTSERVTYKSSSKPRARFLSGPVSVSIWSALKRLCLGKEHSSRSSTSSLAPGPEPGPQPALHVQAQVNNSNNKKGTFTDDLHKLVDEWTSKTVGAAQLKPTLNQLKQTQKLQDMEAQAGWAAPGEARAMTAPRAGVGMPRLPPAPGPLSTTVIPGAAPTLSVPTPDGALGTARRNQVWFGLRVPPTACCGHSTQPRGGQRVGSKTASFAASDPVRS
Tyrosine-protein kinase Yes (Homo sapiens), sequence (P07947 2-543 limits assumed): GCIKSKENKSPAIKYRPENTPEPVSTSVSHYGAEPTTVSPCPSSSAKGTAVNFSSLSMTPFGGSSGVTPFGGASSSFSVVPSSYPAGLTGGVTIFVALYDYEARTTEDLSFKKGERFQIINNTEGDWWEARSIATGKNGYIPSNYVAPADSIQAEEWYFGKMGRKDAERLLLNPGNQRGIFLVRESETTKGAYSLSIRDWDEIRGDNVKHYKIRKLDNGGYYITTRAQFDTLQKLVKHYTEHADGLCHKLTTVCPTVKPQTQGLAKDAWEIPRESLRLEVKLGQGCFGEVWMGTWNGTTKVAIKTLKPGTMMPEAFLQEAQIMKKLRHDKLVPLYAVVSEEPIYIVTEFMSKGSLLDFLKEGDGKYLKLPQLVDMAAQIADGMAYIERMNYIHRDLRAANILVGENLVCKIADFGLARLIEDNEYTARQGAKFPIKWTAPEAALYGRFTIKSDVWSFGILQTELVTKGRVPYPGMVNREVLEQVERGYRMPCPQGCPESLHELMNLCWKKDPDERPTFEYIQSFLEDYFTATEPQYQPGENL
RAF proto-oncogene serine/threonine-protein kinase (Homo sapiens), sequence (P04049 whole entry): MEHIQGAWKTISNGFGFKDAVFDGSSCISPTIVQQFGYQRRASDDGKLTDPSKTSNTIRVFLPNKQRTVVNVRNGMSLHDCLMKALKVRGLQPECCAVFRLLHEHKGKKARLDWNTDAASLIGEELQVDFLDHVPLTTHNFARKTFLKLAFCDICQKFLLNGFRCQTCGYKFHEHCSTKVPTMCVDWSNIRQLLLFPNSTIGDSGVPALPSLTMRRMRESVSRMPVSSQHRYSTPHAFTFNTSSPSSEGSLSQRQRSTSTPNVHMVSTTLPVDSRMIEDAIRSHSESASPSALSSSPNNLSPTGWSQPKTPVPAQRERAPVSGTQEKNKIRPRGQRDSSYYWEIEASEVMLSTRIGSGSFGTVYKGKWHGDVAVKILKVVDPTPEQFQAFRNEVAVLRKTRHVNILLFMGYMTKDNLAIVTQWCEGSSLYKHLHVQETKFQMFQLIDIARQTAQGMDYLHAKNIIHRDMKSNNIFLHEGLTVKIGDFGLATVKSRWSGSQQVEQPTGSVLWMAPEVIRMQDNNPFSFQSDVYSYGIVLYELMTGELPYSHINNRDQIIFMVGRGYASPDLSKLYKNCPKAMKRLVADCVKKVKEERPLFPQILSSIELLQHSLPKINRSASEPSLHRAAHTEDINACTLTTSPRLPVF

## Nc1nc(Nc2ccc(S(N)(=O)=O)cc2)nn1C(=O)c1c(F)cccc1F
[1]
  residual activity: 82%
[2]
  residual activity: 100% (inactive)
[3]
  residual activity: 80%
[4]
  residual activity: 50%
[5]
  residual activity: 4%
[6]
  residual activity: 79%
[7]
  residual activity: 26%

## N#Cc1c(NC(=O)c2cccc3ccccc23)sc2c1CCCC2
[1]
  residual activity: 95%
[3]
  residual activity: 84%
[4]
  residual activity: 129%
[6]
  residual activity: 91%
[7]
  residual activity: 78%

## N#C/C(=C1/Nc2ccccc2S1)c1ccnc(NCCc2cccnc2)n1
[1]
  residual activity: 28%
[2]
  residual activity: 73% (inactive)
[3]
  residual activity: 39%
[4]
  residual activity: 113%
[5]
  residual activity: 48%
[8]
  residual activity: 76%

## COc1ccc2c(c1)c(C1=C(c3c[nH]c4ccccc34)C(=O)NC1=O)cn2CCCN(C)C
[1]
  residual activity: 68%
[2]
  residual activity: 105% (inactive)
[3]
  residual activity: 77%
[4]
  residual activity: 75%
[5]
  residual activity: 20%
[9]
  residual activity: 99%
[10]
  residual activity: 61%
[8]
  residual activity: 27%
[6]
  residual activity: 81%

## Nc1ncnc2c1c(-c1ccc(Oc3ccccc3)cc1)cn2C1CCCC1
[1]
  residual activity: 42%
[2]
  residual activity: 91% (inactive)
[3]
  residual activity: 52%
[4]
  residual activity: 0%
[5]
  residual activity: 0%
[9]
  residual activity: 102%
[10]
  residual activity: 103%
[8]
  residual activity: 112%
[6]
  residual activity: 44%
[7]
  residual activity: 18%

## CCOC(=O)c1c(C)[nH]c(/C=C2\C(=O)Nc3ccccc32)c1C
[1]
  residual activity: 90%
[2]
  residual activity: 93% (inactive)
[3]
  residual activity: 92%
[4]
  residual activity: 91%
[5]
  residual activity: 80%
[10]
  residual activity: 94%
[6]
  residual activity: 100%

## NC(=O)Nc1sc(-c2ccc(F)cc2)cc1C(N)=O
[1]
  residual activity: 68%
[2]
  residual activity: 81% (inactive)
[3]
  residual activity: 75%
[4]
  residual activity: 38%
[5]
  residual activity: 4%
[9]
  residual activity: 96%
[10]
  residual activity: 85%
[8]
  residual activity: 50%
[6]
  residual activity: 54%
[7]
  residual activity: 19%

## O=C1NC(=O)c2c1c1c3ccccc3[nH]c1n1cncc21
[1]
  residual activity: 43%
[2]
  residual activity: 74% (inactive)
[3]
  residual activity: 45%
[4]
  residual activity: 90%
[5]
  residual activity: 59%
[9]
  residual activity: 97%
[10]
  residual activity: 27%
[8]
  residual activity: 30%
[6]
  residual activity: 68%
[7]
  residual activity: 60%

## COc1cc2nccc(Oc3ccc(NC(=O)Nc4cc(C)on4)c(Cl)c3)c2cc1OC
[1]
  residual activity: 54%
[2]
  residual activity: 58% (inactive)
[3]
  residual activity: 62%
[4]
  residual activity: 30%
[5]
  residual activity: 6%
[9]
  residual activity: 123%
[10]
  residual activity: 82%
[6]
  residual activity: 0%
[7]
  residual activity: 1%

## O=C(CCCc1ccc(-c2ccccc2F)cc1)Nc1ccc(O)cc1
[1]
  residual activity: 88%
[2]
  residual activity: 94% (inactive)
[3]
  residual activity: 91%
[9]
  residual activity: 109%
[10]
  residual activity: 98%
[8]
  residual activity: 98%
[6]
  residual activity: 81%
[7]
  residual activity: 85%

## CC(C)(C)n1nc(Cc2cccc3ccccc23)c2c(N)ncnc21
[1]
  residual activity: 66%
[2]
  residual activity: 95% (inactive)
[3]
  residual activity: 72%
[4]
  residual activity: 5%
[5]
  residual activity: 0%
[9]
  residual activity: 97%
[10]
  residual activity: 99%
[8]
  residual activity: 113%
[6]
  residual activity: 27%
[7]
  residual activity: 3%

## O=C(c1ccccc1)c1ccc(N2CCOCC2)cc1O
[1]
  residual activity: 94%
[2]
  residual activity: 112% (inactive)
[3]
  residual activity: 97%
[4]
  residual activity: 115%
[5]
  residual activity: 95%
[10]
  residual activity: 84%
[6]
  residual activity: 93%
[7]
  residual activity: 94%

## c1ccc(-c2cnc(Nc3ccc(OCCN4CCCC4)cc3)s2)cc1
[1]
  residual activity: 80%
[2]
  residual activity: 114% (inactive)
[3]
  residual activity: 100%
[4]
  residual activity: 32%
[5]
  residual activity: 3%

## COc1cc2c(cc1OC)-c1n[nH]c(Nc3cccc(F)c3)c1C2
[1]
  residual activity: 46%
[3]
  residual activity: 59%
[4]
  residual activity: 17%
[5]
  residual activity: 1%
[10]
  residual activity: 73%
[8]
  residual activity: 98%
[6]
  residual activity: 64%
[7]
  residual activity: 54%

## NC(=O)c1ccc(-c2nc(-c3ccc4c(c3)OCCO4)c(-c3ccccn3)[nH]2)cc1
[1]
  residual activity: 96%
[2]
  residual activity: 123% (inactive)
[3]
  residual activity: 98%
[9]
  residual activity: 88%
[6]
  residual activity: 85%
[7]
  residual activity: 55%

## CN(C)S(=O)(=O)c1ccc2c(c1)/C(=C/c1cc3c([nH]1)CCCC3)C(=O)N2
[1]
  residual activity: 89%
[2]
  residual activity: 100% (inactive)
[3]
  residual activity: 89%
[4]
  residual activity: 12%
[5]
  residual activity: 6%
[9]
  residual activity: 114%
[10]
  residual activity: 94%
[8]
  residual activity: 100%
[6]
  residual activity: 91%
[7]
  residual activity: 91%

## O=C1Cc2c([nH]c3ccc(Br)cc23)-c2ccccc2N1
[1]
  residual activity: 67%
[2]
  residual activity: 88% (inactive)
[3]
  residual activity: 70%
[4]
  residual activity: 42%
[5]
  residual activity: 9%
[6]
  residual activity: 75%
[7]
  residual activity: 69%

## CC(C)[C@H](CO)Nc1nc(Nc2cc(N)cc(Cl)c2)c2ncn(C(C)C)c2n1
[1]
  residual activity: 40%
[2]
  residual activity: 88% (inactive)
[3]
  residual activity: 37%
[4]
  residual activity: 5%
[5]
  residual activity: 0%
[9]
  residual activity: 98%
[10]
  residual activity: 95%
[8]
  residual activity: 84%
[6]
  residual activity: 59%
[7]
  residual activity: 17%

## O=C(c1cc2cc(O)ccc2[nH]1)c1cc2cc(O)ccc2[nH]1
[1]
  residual activity: 35%
[3]
  residual activity: 44%
[4]
  residual activity: 6%
[5]
  residual activity: 0%
[9]
  residual activity: 127%
[8]
  residual activity: 49%
[6]
  residual activity: 76%
[7]
  residual activity: 72%

## Nc1ncnc2c1cnn2-c1ccccc1
[1]
  residual activity: 91%
[2]
  residual activity: 99% (inactive)
[3]
  residual activity: 92%
[5]
  residual activity: 92%
[9]
  residual activity: 98%
[10]
  residual activity: 92%

## O=C1C(Cl)=C(N2C(=O)CCC2=O)C(=O)c2ccccc21
[1]
  residual activity: 92%
[2]
  residual activity: 94% (inactive)
[3]
  residual activity: 95%
[5]
  residual activity: 101%
[6]
  residual activity: 82%
[7]
  residual activity: 61%

## O=c1cc(N2CCOCC2)oc2c1ccc1ccccc12
[1]
  residual activity: 84%
[2]
  residual activity: 103% (inactive)
[3]
  residual activity: 92%
[4]
  residual activity: 103%
[5]
  residual activity: 95%
[10]
  residual activity: 105%
[8]
  residual activity: 85%
[6]
  residual activity: 83%
[7]
  residual activity: 89%

## COc1ccc(COc2ccc(Cc3cnc(N)nc3N)cc2OC)cc1
[1]
  residual activity: 75%

## O=c1cc(N2CCNCC2)oc2c(-c3ccccc3)cccc12
[1]
  residual activity: 80%
[2]
  residual activity: 133% (inactive)
[3]
  residual activity: 98%
[5]
  residual activity: 91%
[9]
  residual activity: 103%
[8]
  residual activity: 99%
[6]
  residual activity: 88%
[7]
  residual activity: 87%

## COc1cc2nccc(Oc3ccc(NC(=S)NC(=O)c4ccccc4C)cc3)c2cc1OC
[1]
  residual activity: 43%
[2]
  residual activity: 82% (inactive)
[3]
  residual activity: 49%
[4]
  residual activity: 15%
[5]
  residual activity: 3%
[9]
  residual activity: 94%
[6]
  residual activity: 65%
[7]
  residual activity: 73%
